# PubChem BioAssay (NCATS)
# Values joined by “and” are separate entries in the source; they are usually repeats but may differ in a detail not shown here. Equal values may be shown once. Inconclusive results are not listed. A call without a number means that no potency is given here. Where a structure was tested more than once in an assay, its records may differ in their call. Active and inactive are the calls of the source. Unless noted, the call rests on the fitted dose curve; in most records, active means well fitted curve in the direction sought with a large enough effect; inconclusive means small, poorly fitted or top-dose-only effect, or another doubt; inactive means no such curve, though single readings can be large; an effect the other way counts as inactive or inconclusive.
# How the values were obtained:
# [1] = Cell Viability - Jurkat (AID 426;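 active means dose-dependent loss of cell ATP signal giving a full or clear fitted curve, ranked by lower potency value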; further: potency means the concentration at half of the fitted maximal effect); settings: qHTS
# How it was run: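 qHTS, 1536-well; Jurkat E6-1, 5000 cells/well, complete medium; cpd 40 hr, 37 °C; CellTiter-Glo 20 min RT; luminescence. AC50 by Hill fit.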
# [2] = Cell Viability - NIH 3T3 (AID 541); settings: NIH 3T3 cell viability, qHTS; activity change, negative = cytotoxicity: at 92.2 µM (top of the series); further: nearly all actives have a fitted effect of over 25% in size
# How it was run: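 Luminescent ATP signal (CellTiter-Glo) served as the viability read-out after NIH 3T3 cells were exposed to compounds over a concentration range for 40 hr at 37 °C. Hill-equation modelling of concentration-response data gave AC50.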
# [3] = Cell Viability - H-4-II-E (AID 543); further: nearly all actives have a fitted effect of over 35% in size
# How it was run: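 Luminescent ATP signal (CellTiter-Glo) served as the viability read-out, with cytotoxicity seen as a concentration-dependent ATP drop. Cells were treated for 40 hours in complete medium. AC50 values derive from Hill-equation modelling.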
# [4] = target: Cytochrome P450 3A4 (Homo sapiens) (UniProt P08684); assay: qHTS Assay for Inhibitors and Substrates of Cytochrome P450 3A4 (AID 884); further: nearly all actives have a fitted effect of over 50% in size; further: potency means the concentration at half of the fitted maximal effect
# How it was run: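 20 nM human CYP3A4 with 25 uM Luciferin-PPXE (at KM) in 200 mM KPO4, preincubated 10 min with compound; NADPH regeneration started a 60 min RT reaction. Luciferin detected by luminescence, normalized to 57 uM ketoconazole as full inhibition.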
# [5] = Cell Viability - LYMP2-001 (AID 921); further: nearly all actives have a fitted effect of over 70% in size
# How it was run: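 Cellular ATP loss read by luciferase luminescence after 24 h compound exposure at 37 C in complete medium. LYMP2-001 lymphoblastoid cells, 2500/well; qHTS concentration-response data fitted with Hill equation for AC50.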
# [6] = MultiTox-Fluor Cytotoxicity Assay - LYMP1-001 - Live Cells (AID 947)
# [7] = Cell Viability - LYMP2-005 (AID 967)
# How it was run: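 LYMP2-005 human lymphoblastoid cells (2500/well) were treated with compounds for 24 h at 37 C. Intracellular ATP was then measured by CellTiter-Glo luminescence after 30 min at room temperature. AC50 values came from Hill-equation fits of qHTS concentration-response data.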
# [8] = Cell Viability - LYMP2-010 (AID 981); further: nearly all actives have a fitted effect of over 55% in size
# How it was run: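 Luminescent ATP signal (CellTiter-Glo) served as the viability read-out. Cells of the human lymphoblastoid line were treated with compound over a concentration range for 24 hours at 37 C, and AC50 values came from Hill-equation modeling.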
# [9] = Cell Viability - LYMP2-012 (AID 982);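 further: cellular ATP by luciferase luminescence where a drop means cytotoxicity; cells exposed to compound for one day before reading; nearly all actives have a fitted effect of over 55% in size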
# [10] = Cell Viability - LYMP2-014 (AID 983); further: nearly all actives have a fitted effect of over 50% in size
# How it was run: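 Luminescent ATP signal (CellTiter-Glo, 30 min at room temperature) serves as the viability read-out after 24 hr compound exposure at 37 C. Cells were seeded at 2500 per well and settled 5 hr beforehand.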
# [11] = Cell Viability - LYMP2-016 (AID 984); further: nearly all actives have a fitted effect of over 55% in size
# How it was run: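 Cytotoxicity was scored by luminescent ATP content (CellTiter-Glo) after 24 h compound exposure at 37 C of a human lymphoblastoid line at 2500 cells/well. Concentration-response data were fitted to the Hill equation for AC50.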
# [12] = Cell Viability - LYMP2-020 (AID 986); further: nearly all actives have a fitted effect of over 55% in size
# How it was run: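 Luminescent ATP signal (CellTiter-Glo, 30 min at room temperature) is the read-out after 24 h compound treatment of lymphoblastoid cells at 37 C. AC50 values come from Hill-equation fits across concentrations.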
# [13] = target: Bile acid receptor (Homo sapiens) (UniProt Q96RI1); assay: qHTS assay for small molecule agonists of farnesoid X receptor signaling (AID 588527; calls by dose curve); settings: HEK293T FXR-UAS-bla, beta-lactamase ratio, 16 h; stronger effect = higher value
# How it was run: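 Read-out: beta-lactamase reporter fluorescence with CCF4 substrate in GeneBLAzer FXR-UAS-bla HEK293T cells, after 16 h compound exposure at 37 C. Response scaled between DMSO basal (0%) and chenodeoxycholic acid at 100 uM (100%).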
# [14] = qHTS assay for small molecule antagonists of peroxisome proliferator-activated receptor delta signaling (AID 588535); settings: HEK293T PPARd-UAS-bla, beta-lactamase FRET ratio, 18 h; 460 nm channel;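 further: cells co-treated with a PPAR-delta agonist as stimulator during compound exposure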
# How it was run: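 Antagonist-mode beta-lactamase reporter (GeneBLAzer PPAR-delta-UAS-bla) in HEK293T cells, 2% charcoal/dextran FBS, 4000 cells/well. Compound titrations, 18 h at 37 C; CCF4 ratio read, IC50 and efficacy from Hill fits.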
# [15] = qHTS assay for small molecule agonists of retinoid X receptor alpha signaling (AID 588544); settings: HEK293T RXRa-UAS-bla, beta-lactamase reporter, 18 h; 530 nm emission
# [16] = target: Nuclear receptor ROR-gamma (Homo sapiens) (UniProt P51449); assay: qHTS assay for small molecule antagonists of the retinoid-related orphan receptor gamma (ROR-gamma) signaling pathway (AID 651802);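 further: luciferase reporter luminescence driven by ROR response element; nearly all actives have a fitted effect of over 60% in size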
# How it was run: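 CHO, TET-inducible ROR + RORE-LUC reporter, 1536-well qHTS. Compound pinned, doxycycline added, 16hr 37C/5% CO2. ONE-Glo, 30 min RT, luminescence; signal drop scored as antagonism.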
# [17] = qHTS assay for small molecule antagonists of the retinoid-related orphan receptor gamma (ROR-gamma) signaling pathway - cell viability counter screen (AID 720652; active means well fitted curve in the direction sought with a large enough effect in the repeat runs; an effect the other way counts as inactive or inconclusive;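 further: compound exposure lasted 16 hr before ATP read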)
# How it was run: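 Luminescence from CellTiter-Glo after 30 min at room temperature reported cellular ATP as the cytotoxicity measure. Cells were the CHO reporter line with doxycycline-induced ROR-gamma expression, exposed to compound for 16 hr at 37 C.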
# [18] = target: Nuclear receptor subfamily 1 group I member 2 (Rattus norvegicus) (UniProt Q9R1A7); assay: qHTS assay for small molecule activators of the rat pregnane X receptor (rPXR) signaling pathway (AID 651751; call rule not given here); settings: rPXR reporter cells, luciferase (One-Glo), 24 h
# [19] = qHTS assay for small molecule activators of the human pregnane X receptor (PXR) signaling pathway (AID 720659; call rule not given here)
# [20] = target: Mitogen-activated protein kinase 10 (Mus musculus) (UniProt Q61831); assay: JNK3 AlphaScreen Assay (AID 530; active means well fitted curve in either direction with a large enough effect, not every such curve was filed as active;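 further: kinase came from lysate of stimulated human HepG2 cells; signal reports phosphorylation of biotinylated GST-cJun 1-79 at Ser73 with 10 µM ATP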)
# How it was run: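 Pre-activated (IL-1β/TNFα) JNK3 in HepG2 lysates phosphorylates biotin-GST-cJun(1-79), 10 uM ATP; anti-phospho-cJun(Ser73) AlphaScreen read at room temperature, pH 7.6 Tris buffer. Compounds pre-incubated 15 min as titrations.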
# Sequence of Bile acid receptor (Homo sapiens) (Q96RI1 whole entry, looked up): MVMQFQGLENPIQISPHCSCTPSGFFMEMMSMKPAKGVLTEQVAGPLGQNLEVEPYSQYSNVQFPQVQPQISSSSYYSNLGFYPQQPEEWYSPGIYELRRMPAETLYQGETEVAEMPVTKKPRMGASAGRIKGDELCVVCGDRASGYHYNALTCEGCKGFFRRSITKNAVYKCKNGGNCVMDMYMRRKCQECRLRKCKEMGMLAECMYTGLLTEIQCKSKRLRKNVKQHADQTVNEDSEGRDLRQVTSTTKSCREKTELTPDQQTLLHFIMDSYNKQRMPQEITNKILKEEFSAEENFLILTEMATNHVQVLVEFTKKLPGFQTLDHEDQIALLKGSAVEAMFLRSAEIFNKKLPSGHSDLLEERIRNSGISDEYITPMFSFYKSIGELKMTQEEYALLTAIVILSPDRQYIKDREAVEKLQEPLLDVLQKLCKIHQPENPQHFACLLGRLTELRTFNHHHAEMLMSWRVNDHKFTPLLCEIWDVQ
# Sequence of Nuclear receptor ROR-gamma (Homo sapiens) (P51449 whole entry, looked up): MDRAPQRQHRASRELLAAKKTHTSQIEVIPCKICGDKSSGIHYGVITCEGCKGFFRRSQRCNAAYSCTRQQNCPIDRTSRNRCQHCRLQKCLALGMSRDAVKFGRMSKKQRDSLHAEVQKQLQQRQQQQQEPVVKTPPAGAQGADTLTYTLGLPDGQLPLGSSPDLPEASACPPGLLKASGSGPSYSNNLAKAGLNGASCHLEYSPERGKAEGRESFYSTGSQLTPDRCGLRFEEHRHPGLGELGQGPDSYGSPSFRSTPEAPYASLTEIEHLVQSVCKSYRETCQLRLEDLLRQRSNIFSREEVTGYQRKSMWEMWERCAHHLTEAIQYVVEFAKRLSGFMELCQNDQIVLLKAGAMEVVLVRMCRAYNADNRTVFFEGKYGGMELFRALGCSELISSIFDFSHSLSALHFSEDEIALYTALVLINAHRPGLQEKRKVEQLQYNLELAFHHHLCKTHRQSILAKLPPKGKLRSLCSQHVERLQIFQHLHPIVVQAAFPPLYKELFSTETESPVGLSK
# Sequence of Nuclear receptor subfamily 1 group I member 2 (Rattus norvegicus) (Q9R1A7 whole entry, looked up): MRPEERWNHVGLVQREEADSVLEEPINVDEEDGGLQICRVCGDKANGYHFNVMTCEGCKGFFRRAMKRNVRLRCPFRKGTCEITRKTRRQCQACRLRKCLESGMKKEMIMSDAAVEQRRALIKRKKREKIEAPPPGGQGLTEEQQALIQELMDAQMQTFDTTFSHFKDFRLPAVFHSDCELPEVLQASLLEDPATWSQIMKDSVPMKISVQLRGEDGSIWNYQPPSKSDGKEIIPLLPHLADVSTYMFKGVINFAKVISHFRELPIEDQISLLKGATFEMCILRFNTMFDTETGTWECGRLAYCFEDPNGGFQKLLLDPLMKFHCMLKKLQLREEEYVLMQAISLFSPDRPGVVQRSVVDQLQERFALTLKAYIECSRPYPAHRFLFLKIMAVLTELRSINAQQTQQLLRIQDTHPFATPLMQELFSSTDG
# Sequence of Cytochrome P450 3A4 (Homo sapiens) (P08684 whole entry, looked up): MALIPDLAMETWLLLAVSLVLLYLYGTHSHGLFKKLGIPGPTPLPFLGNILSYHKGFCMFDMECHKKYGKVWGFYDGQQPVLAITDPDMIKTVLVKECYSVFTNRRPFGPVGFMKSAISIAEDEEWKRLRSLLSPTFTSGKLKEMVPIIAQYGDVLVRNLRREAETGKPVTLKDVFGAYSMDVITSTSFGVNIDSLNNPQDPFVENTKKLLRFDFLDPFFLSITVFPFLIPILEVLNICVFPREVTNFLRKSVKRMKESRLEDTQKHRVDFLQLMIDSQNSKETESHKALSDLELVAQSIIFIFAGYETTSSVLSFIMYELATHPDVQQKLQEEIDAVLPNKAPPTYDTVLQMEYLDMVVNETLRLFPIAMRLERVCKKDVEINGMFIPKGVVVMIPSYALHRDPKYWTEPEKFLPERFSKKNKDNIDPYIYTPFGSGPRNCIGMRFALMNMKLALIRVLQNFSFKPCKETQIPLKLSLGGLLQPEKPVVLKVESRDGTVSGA
SMILES,Potency [1],"activity change, negative = cytotoxicity [2]",Potency [3],Potency [4],Potency [5],Potency [6],Potency [7],Potency [8],Potency [9],Potency [10],Potency [11],Potency [12],activation [13],max response [14],max response [15],Potency [16],Potency [17],max response [18],outcome [19],outcome [20]
CC(C)(C)OOC(C)(C)C,> 92 µM (inactive),-23.7% (inactive),inactive,inactive,inactive,inactive,inactive,inactive,inactive,inactive,inactive,inactive,-0.0913% (inactive),29.5%,-0.936%,inactive,inactive,2.42% (inactive),inactive,–
Cc1ccc2ccccc2c1,–,-11.3% (inactive),inactive,inactive,inactive,inactive,inactive,inactive,inactive,inactive,inactive,inactive,-0.561% (inactive),14.3%,-14.7%,inactive,inactive,6.07% (inactive),inactive,inactive
CC(C)(C)OO,> 92 µM (inactive),-4.73% (inactive) and 1.03% (inactive),inactive,–,inactive,inactive,inactive,inactive,inactive,inactive,inactive,inactive,–,26.2% and -4.41%,4.87% and -13.2%,inactive,inactive,1.05% (inactive) and -0.992% (inactive),inactive,inactive
O=C=NC1CCCCC1,> 92 µM (inactive),-1.14% (inactive) and -2.08% (inactive),inactive,–,inactive,inactive,inactive,inactive,inactive,inactive,inactive,inactive,-4.4% (inactive) and -2.88% (inactive),–,-3.28% and -9.66%,inactive,inactive,–,inactive,inactive
Cc1ccccc1N,–,-25.3% (inactive) and -5.05% (inactive),inactive,inactive and 25.1 µM (active),inactive,inactive,inactive,inactive,inactive,inactive,inactive,inactive,–,7.62%,1.21% and 0.728%,inactive,inactive,-2.81% (inactive) and 0.311% (inactive),inactive,inactive
COc1ccc(C=O)cc1OC,> 92 µM (inactive),-14% (inactive),inactive,inactive,inactive,inactive,inactive,inactive,inactive,inactive,inactive,inactive,–,–,17.8% and -5.1%,inactive,inactive,-2.56% (inactive) and 1.92% (inactive),inactive,inactive
C=C(C)C(=O)OCC1CO1 (stereo unspecified),> 92 µM (inactive),-17.7% (inactive),inactive,inactive,inactive,inactive,inactive,inactive,inactive,inactive,inactive,inactive,-3.45% (inactive),-13.4%,-10.2%,inactive,inactive,-2.46% (inactive),inactive,inactive
c1ccc2c(c1)CCCC2,> 92 µM (inactive),9.7% (inactive),inactive,inactive,inactive,inactive,inactive,inactive,inactive,inactive,inactive,inactive,-2.64% (inactive),–,-21.1%,inactive,inactive,-0.477% (inactive),inactive,inactive
C=CC(=O)OCC,> 92 µM (inactive),-21.9% (inactive),inactive,inactive,inactive,inactive,inactive,inactive,inactive,inactive,inactive,inactive,-1.2% (inactive),26.1%,-5.05%,inactive,inactive,-4.65% (inactive),inactive,inactive
O=NN(c1ccccc1)c1ccccc1,> 92 µM (inactive),-6.8% (inactive),inactive,inactive,inactive,inactive,inactive,inactive,inactive,inactive,inactive,inactive,-0.746% (inactive) and 1.47% (inactive),35.3%,-13.1% and -6.23%,inactive,inactive,2.63% (inactive) and 4.55% (inactive),inactive,inactive
OCC1CO1 (stereo unspecified),> 92 µM (inactive),-5.54% (inactive),inactive,inactive,inactive,inactive,inactive,inactive,inactive,inactive,inactive,inactive,-2.37% (inactive) and -0.462% (inactive),-3.17% and 28.4%,-4.32%,inactive,–,-4.01% (inactive) and -4.87% (inactive),inactive,–
